Most compounds without a hit are left out; they make up all but 1.6% or so of the library.
PABP polyA inh – blocks human PABP binding to poly(A) RNA; P11940; fluorescence polarization; calls only at 35 µM; actives 1% (n = 290,000); AID 2014;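 also: calls also rest on retests at 20 µM and on dose response follow-up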
eIF4E 4G PPI – eIF4E/eIF4G interaction inhibition in translation initiation | P63073+Q04637 | TR-FRET eIF4E-eIF4GI(517-606) binding, 2 h | inhibition, % at 21.7 µM | actives 0.37% (n = 220,000);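 active = inhibition above about 30%, limit read from the data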;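 also: 0% = full FRET control wells and 100% = background wells lacking eIF4GI fragment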
PERK inh – blocks human PERK kinase; Q9NZJ5; CHO PERK-DD fusion, SEAP luminescence translation reporter; actives 0.17% (n = 220,000); AID 1416; inhibition, % at 5.6 µM;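 active = inhibition above the mean inhibition of all tested compounds plus 3 SD, set separately per screening campaign, cut at about 2.9% in these data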;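 also: PERK kinase domain activated by AP20187 dimerizer at 100 nM; 0% = DMSO with dimerizer and 100% = rapamycin at 8.4 µM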
MLLE-PAM2 inh – inhibitors of microRNA-mediated deadenylation, human PABP1 MLLE binding. P11940. GST-MLLE / FITC-PAM2 fluorescence polarization. actives 0.36% (n = 360,000). inhibition, % at 20 µM; in the data active = inhibition above about 35%, passing the limit was not always enough;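 also: plate controls were DMSO wells with GST-MLLE for no effect and wells lacking GST-MLLE protein for full effect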
eIF4H FP inh – inhibitors of RNA binding by human eIF4H; Q15056; eIF4H fluorescence polarization binding assay; inhibition, % at 35 µM; actives 0.94% (n = 290,000);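 also: calls also rest on retests at 20 µM and on dose response follow-up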
An asterisk follows results filed as active; i = inactive; ? = inconclusive; . = not tested or not shown; + = active, no number; ! = repeats disagree; [ ] = another dose, or the depositor's remark. Unless noted, no rule for the calls is given here.

SMILES	PABP polyA inh	eIF4E 4G PPI	PERK inh	MLLE-PAM2 inh	eIF4H FP inh
CCN1C(=O)NC(=O)/C(=C\c2ccc(N3CCOCC3)cc2OC)C1=O	+	-1	2	.	?
COc1cc2c(cc1O)CC1c3c(cc(O)c(OC)c3-2)CCN1C (configuration not stated)	+!	-4	0	7	81*!
NC(=O)c1cn(C2OC(CO)C(O)C2O)c2ncnc(N)c12 (configuration not stated)	i	-6	5.3*	-6	0
COc1cc2c(cc1OC)C(c1c(O)n(CCc3ccccc3)c(=S)[nH]c1=O)NCC2 (configuration not stated)	+	-6	1	.	?
O=c1cccc2n1CC1CC2CN(S(=O)(=O)c2ccccc2)C1 (configuration not stated)	i	1	1	1	-13
c1cncc(C2Nc3cccc4cccc(c34)N2)c1	+	2	0	18	92*
CCN1C(=O)/C(=C/c2ccc3c(c2)CCN3CCCCl)C(=O)NC1=S	i	9	0	-41	51
CCC(CO)NC(=O)C1C=C2c3cccc4[nH]cc(c34)CC2N(C)C1 (configuration not stated)	?	-1	1	82	?
Cc1ccc2c(c1)NP(=S)(Oc1ccccc1)N2 (configuration not stated)	.	.	.	37	.
Cn1c(O)c(C(=O)c2ccccc2)c(=O)n(C)c1=O	+	-3	1	7	56*
CCCCn1c(O)c(C(CC)=Nc2ccc(C(=O)O)cc2)c(=O)[nH]c1=O	i	-1	1	-3	62*
CC(C)CN(CC(C)C)c1ccc(C=C2C(=O)NC(=S)NC2=O)cc1[N+](=O)[O-]	i	62*[fluorescence artefact?]	2	31	2
CC(C)N(C(=O)CCl)c1ccccc1	.	.	.	-4	.
Clc1ccc2c(c1)C(c1ccccc1Cl)=NCc1nnc(N3CCN(CCOc4ccccc4)CC3)n1-2	i	3	-1	1	2
Clc1cc(Cl)c(-c2cc(Cl)c(Cl)cc2Cl)cc1Cl	.	.	.	2	.
C[N+](C)(C)CCc1ccc(O)cc1	+	3	1	-121	?
CC[C@@H](CO)NC(=O)[C@@H]1C=C2c3cccc4c3c(cn4C)C[C@H]2N(C)C1	?	10	1	75*!	?
C=CCn1cc(C=C2C(=O)NC(=O)NC2=O)c2ccccc21	?	.	.	65	?
C1=C(c2c[nH]c3ccccc23)CCNC1	+	-1	1	.	95*
C=Cc1cc(OC)c2c(c1)c(=O)oc1c2cc(OC)c2c(O)ccc(C3OC(C)C(O)C(C)(O)C3O)c21 (configuration not stated)	.	.	.	-3	.
Cc1cc(Cl)ccc1C(=O)C1CCCN(C2CCSCC2)C1 (configuration not stated)	i	4	0	12	5
CCC(C)n1c(O)c(C=Nc2cccc(C(F)(F)F)c2)c(=O)[nH]c1=S (configuration not stated)	+	-4	1	5	60*
O=C(O)c1ccc2c(c1)C1C(Cl)C(Sc3ccccc3[N+](=O)[O-])CC1C(c1cccc([N+](=O)[O-])c1)N2 (configuration not stated)	i	1	0	13	99
CC(=O)Cc1c[nH]c2ccccc12	i	97*	1	.	-6
OCCNc1c2c(nc3ccccc13)CCCC2	i	-5	1	13	-4
SMILES	PABP polyA inh	eIF4E 4G PPI	PERK inh	MLLE-PAM2 inh	eIF4H FP inh
CC(C)CN1Cc2cc(-c3cccc(F)c3)ccc2-n2nncc2C1	.	.	.	16	.
C=CCn1c(O)c(C=Nc2ccc(N(CC)CC)cc2)c(=O)[nH]c1=O	+	-19	-2	-6	54*
CN1C(=O)NC(=O)/C(=C/c2ccc([N+](=O)[O-])s2)C1=O	+	1	0	23	64*
O=S(=O)(c1ccccc1)N1CCN2CCCC2C1 (configuration not stated)	+	.	.	4	96*
O=C(O)Cn1cc(/C=C2\C(=O)NC(=O)N(c3ccc(Cl)cc3)C2=O)c2ccccc21	?	.	.	-57	?
Cc1ccc(CN(Cc2ccccc2)C(=S)NCC(=O)N2CCC3(CC2)OCCO3)o1	i	80*	-1	-136	2
COc1ccc(OC)c(N=Cc2c(O)n(Cc3ccccc3)c(=S)[nH]c2=O)c1	+	-1	1	-30	35*
O=C(Cn1ccc2ccccc2c1=O)NCC(=O)N1CCC2(CC1)OCCO2	i	6	-1	8	-2
O=c1[nH]c(=S)n(C2CC2)c(O)c1C=Nc1ccc2c(c1)OCO2	i	-3	0	6	68*
CC1CCC2[C@@H](C)C(=O)OC3O[C@]4(C)CCC1C32OO4 (some centres not stated)	.	.	.	-3	.
CCN(CC)C(=O)c1ccc2c(c1)C1C(Cl)C(Sc3ccccc3[N+](=O)[O-])CC1C(C(=O)O)N2 (configuration not stated)	+	7	0	39	90*
Nc1c(C(=O)NCc2ccco2)c2nc3ccccc3nc2n1CCN1CCCCC1	+	9	0	-48	72*
CN(C)Cc1c[nH]c2ccccc12	.	.	.	10	.
COc1ccc(Cn2c(N)c(C(=O)NCc3ccco3)c3nc4ccccc4nc32)cc1OC	i	.	-1	-30	12
C=CCn1c(O)c(C(CC)=Nc2ccc(C(=O)O)cc2)c(=O)[nH]c1=O	i	-4	1	-1	20
Oc1cccc(/C=N/NP(=S)(c2ccccc2)c2ccccc2)c1	i	4	0	-59	-2
Cc1cccc(-n2c(C)nc3ccccc3c2=O)c1C	+	2	1	8	-1
N=Cc1c(O)n(-c2cccc(Cl)c2)c(=O)[nH]c1=O	i	-2	1	10	0
CCN(CC)C(=O)c1ccc(NC(=O)c2cccc(S(=O)(=O)N3CCN(Cc4ccccc4)CC3)c2)cc1	.	.	.	1	.
Cn1cc(NC(=O)CCl)cn1	i	-5	0	7	1.5*
Cc1ccc(N2C(=O)CC(=O)NC2=O)cc1	?	0	2	-17	?
CNc1cc(Cl)c2nonc2c1[N+](=O)[O-]	i	-2	0	40*	23
CCCCC1(CC)COP(=O)(OCC(Cl)(Cl)Cl)OC1 (configuration not stated)	.	.	.	0	.
CN(C)c1ccc2c(c1)N=C(c1ccco1)OP2(=S)N1CCOCC1 (configuration not stated)	i	41*	2	36	15
O=C(Nc1ccc(F)cc1)c1c(O)c2c(n(Cc3ccccc3)c1=O)CCCC2	i	5	0	-1	4
CCCC[N+]12CCC(CC1)C(C(O)(c1ccccc1)c1ccccc1)C2 (configuration not stated)	i	0	0	-107	+
COc1ccc2c(c1)NP(=S)(Oc1ccccc1)N2 (configuration not stated)	+	4	-1	32	89*
CN(C)CP(=O)(Nc1ccccc1)N(C)C (configuration not stated)	i	-7	0	3	10
